Screening data from PubChem.
Most compounds without a hit are left out; they make up all but 4.1% or so of the library.
DAX1 inh-1 = inhibitors of human orphan nuclear receptor DAX1 (NR0B1). P51843. HEK293 Gal4-DAX1 luciferase reporter, luminescence. inhibition, % at 6.75 µM. 0.99% of 340,000 active. AID 504766;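 active means inhibition above the mean over all tested compounds plus 3 SD, cut at about 4.2% in these data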;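 further: inhibition shows as a rise in luminescence from relieved DAX1 repression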
Target sequence (P51843 207-470 limits assumed): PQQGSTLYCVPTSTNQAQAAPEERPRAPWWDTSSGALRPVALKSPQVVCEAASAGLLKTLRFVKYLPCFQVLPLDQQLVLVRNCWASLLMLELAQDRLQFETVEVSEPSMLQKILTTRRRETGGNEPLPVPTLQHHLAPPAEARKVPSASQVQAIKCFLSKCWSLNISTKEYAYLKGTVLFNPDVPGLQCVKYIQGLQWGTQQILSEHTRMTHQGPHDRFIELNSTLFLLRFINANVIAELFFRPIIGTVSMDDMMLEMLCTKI
hgDAF12 agonist = activates the H. glycines DAF-12 receptor ligand-binding domain | activation, % at 6.8 µM | HEK293 GAL4-hgDAF12 UAS-luciferase reporter, agonist luminescence; normalized to butyrate control | 1.8% of 370,000 active;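 active means activation above a cutoff set at the mean of all screened compounds plus 3 SD, cut at about 10% in these data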
ssDAF-12 act = activators of S. stercoralis DAF-12 nuclear receptor | 1% of 370,000 active | activation, % at 6.8 µM | HEK293 ssDAF-12/GRIP1 lit1-tk-luc reporter, luminescence; % of 3 µM dafachronic acid response;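 active means activation above the mean over all tested compounds plus 3 SD, cut at about 0.9% in these data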
DAX1 inh-2 = DAX1 (NR0B1) inhibition, primary screen | inhibition, % at 6.8 µM | 1.1% of 370,000 active | HEK293T StAR-luciferase reporter, SF-1/DAX-1 repression relief;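 active means inhibition above the mean over all tested compounds plus 3 SD, cut at about 3.6% in these data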;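 further: higher inhibition means more luminescence from relief of DAX-1 repression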
hcDAF12 agonist = activators of H. contortus DAF-12 nuclear receptor; HEK293 hcDAF-12 lit1-tk-luc reporter, luminescence; 0% DMSO, 100% Δ7-dafachronic acid; activation, % at 6.8 µM; 1.4% of 370,000 active;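 active means activation above the mean of all tested compounds plus 3 SD, cut at about 5.5% in these data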
Of the large screens only hits and unclear results are named; the others gave an inactive call.

CCCC[C@H]1C2CC(OC(=O)NCCCc3ccccc3)C(C2)[C@H]2CCCCN21 (stereo not given in full)	none (no result: DAX1 inh-1)
O=C1C(C=NCc2ccncc2)=C(O)c2ccccc21	none
Cc1ccc(C(=O)NC(=S)Nc2cccc(-c3nc4ccccc4s3)c2)cc1	none
CCCCN(C)C(=O)Cn1c(=O)oc2cc(S(=O)(=O)N3CC(C)CC(C)C3)ccc21 (stereo not given)	DAX1 inh-1 5.7
CCOc1ccc(N(Cc2nnc3n2CCCCC3)C(=O)Nc2cccc(C)c2)cc1	DAX1 inh-1 6.6
CC(=O)Nc1ccc(C=NNc2ccc([N+](=O)[O-])cc2S(=O)(=O)Nc2ccccc2C(=O)O)cc1	DAX1 inh-2 3.9
Cc1[nH]c2ccccc2c1C(=O)COC(=O)c1ccc([N+](=O)[O-])s1	ssDAF-12 act 1.0
COCCCNC(=S)NNC(=O)C1CC1c1ccc(C(C)(C)C)cc1 (stereo not given)	DAX1 inh-1 5.2
Cc1cnc(NC(=O)CCc2ccccc2)s1	none
CCCCCc1c(C)nc(SCC(=O)O)[nH]c1=O	none
COc1ccc(C(C)=O)cc1CSc1nnc(Nc2c(C)cccc2C)s1	DAX1 inh-1 4.6
O=Cc1cnc(N2CCCCC2)s1	DAX1 inh-1 7.1
COc1ccc(/C=N/NC(=O)CSCC(=O)Nc2ccccc2)cc1	DAX1 inh-1 5.0
Cc1[nH]nc2c1C(c1cccc(C(F)(F)F)c1)NC2=O (stereo not given)	none (no result: DAX1 inh-1)
CCOc1cc(CCNC(=O)c2cc3sccc3n2CC)ccc1OC	none (no result: DAX1 inh-1)
COC(=O)[C@@]12CCCCC=C1N(CCc1ccc(Cl)cc1)C(=O)[C@H]2CC(=O)NCc1ccc(C)o1	none (no result: DAX1 inh-1)
Cc1c(Cl)c([N+](=O)[O-])nn1CC(=O)N1CCCC1	none
COC(=O)c1ccc2nc(-c3cccc(Br)c3)c(Cc3ccsc3)n2c1	DAX1 inh-2 3.8 (no result: DAX1 inh-1)
COc1cccc(NC(=O)NCCC2=CCCCC2)c1	none
COc1cccc(/C=C2\Oc3ccc(O)cc3C2=O)c1O	ssDAF-12 act 1.8, DAX1 inh-2 4.0, hcDAF12 agonist 6.0
Cc1ccc(CN2CCN(Cc3c[nH]c4ccccc34)CC2CCO)o1 (stereo not given)	none
CC(=O)Nc1ccc(NC(=O)c2ccc(-c3ccccc3Cl)o2)cc1	none
CCc1ccccc1NC(=O)C1CCN(C(=O)c2cccs2)CC1	DAX1 inh-1 4.4
C=CCN1C(=O)[C@@H](CC(=O)NCCCN2CCCC2=O)[C@]2(C(=O)OCC)CCCCC/C=C/12	none (no result: DAX1 inh-1)
O=C(Nc1ccc([N+](=O)[O-])cc1)N1CCc2ccccc2C1	none
CCOc1ccc(N(C(=O)CNC(=O)c2ccco2)C(C(=O)NC2CCCC2)c2cccnc2)cc1 (stereo not given)	DAX1 inh-1 5.9
CN(C)c1ccc(C(=O)NC2CCCCN(Cc3cccc(Cl)c3)C2=O)cc1 (stereo not given)	none (no result: DAX1 inh-1)
COC(=O)C1=C(C)N(Cc2cccc(C(F)(F)F)c2)C(=NCc2ccc(OC)cc2)NC1c1ccc(F)cc1 (stereo not given)	none (no result: DAX1 inh-1)
CC(=O)Nc1ccc(CCc2nc3ccccc3[nH]2)cc1	none
Cc1ccc(S(=O)(=O)Nc2ccc(S(=O)(=O)Nc3cc(C)nc(C)n3)cc2)cc1	none
CCOC(=O)/C(=C\Nc1cccc(OCc2ccccc2)c1)NC(=O)c1ccccc1	none (no result: DAX1 inh-1)
Clc1cccc(-c2ccc(-c3nc4ccccn4c3NCc3ccccc3)cc2)c1	ssDAF-12 act 1.8
COC(=O)CSc1nc2nc(-c3cccs3)cc(C(F)(F)F)c2c(=O)[nH]1	none
CCOC(=O)c1nn(-c2ccc3c(c2)CCN3C(C)=O)cc1O	DAX1 inh-2 3.9
C/C(Cc1ccccc1)=N\NC(=O)c1ccc(F)cc1	none
CC(=O)Nc1ccc(SC(C)C(=O)NC2CCCC2)cc1 (stereo not given)	none
CCCCC(=O)Nc1nc2ccc(C(=O)OC)cc2s1	hgDAF12 agonist 10.9
O=C(Nc1ccccc1)c1cc(-c2ccccc2Cl)no1	DAX1 inh-1 4.3
O=C(N/N=C/c1c[nH]c2ccccc12)c1cccc(Cl)c1	ssDAF-12 act 1.4
CN(C)N1C(N)=C(C#N)C(c2cccc3ccccc23)C2=C1CC(c1ccccc1)CC2=O (stereo not given)	DAX1 inh-1 5.6
C[C@H]1CCC(=O)N(CCSc2ccc(Br)cc2)CC1	none
COc1ccccc1CNC(=O)CN1NS(=O)(=O)c2ccccc2C1=O	none
CCOC(=O)CN1C(=O)S/C(=C/c2ccc(O)c([N+](=O)[O-])c2)C1=O	DAX1 inh-1 5.9
CCn1c(SCC(=O)OC(C)C)nnc1-c1ccccc1OC	ssDAF-12 act 1.1
COC(=O)[C@]12C[C@H](CC(=O)NCc3cccc4ccccc34)C(=O)N(CCC3=CCCCC3)C1=C[C@H](C(C)(C)C)O[C@@H]2C	none (no result: DAX1 inh-1)
COC(=O)c1cc2c(c3c4ccccc4n(S(=O)(=O)c4ccc(C)cc4)c13)C(=O)N(C)C2	none (no result: DAX1 inh-1)
CCOC(=O)[C@@]12CCC3=C1N(CCC3)C(=O)[C@H](CC(=O)NCC1CCCCC1)C2	none (no result: DAX1 inh-1)
Cc1ccc2nc(-c3ccc(CN4CCC5(CC4)CNc4ccccc45)cc3)c(-c3ccccc3)nc2c1	none (no result: DAX1 inh-1)
COc1cccc(CNC(=O)CCNC(=O)N2CC(=O)Nc3ccccc32)c1	none
Cc1csc2ncc(C(=O)Nc3cccc(C(F)(F)F)c3)c(=O)n12	none
O=C(Nc1ccccc1C(=O)NC1CCCC1)NC1CCCC1	DAX1 inh-1 5.8
Cc1ccc(NC(=O)C2CC2c2ccccc2)c([N+](=O)[O-])c1 (stereo not given)	DAX1 inh-1 6.0
O=C(N/N=C/c1ccc(OC(=O)c2ccccc2Br)cc1)c1ccccn1	DAX1 inh-2 5.8
COc1ccc(C(CNC(=O)c2ccc(S(=O)(=O)Nc3ccccc3OC)cc2)N2CCCC2)cc1 (stereo not given)	DAX1 inh-2 4.2
CCCOc1ccc(-c2c(C(=O)N/N=C/c3ccccc3)nnn2-c2nonc2N)cc1	ssDAF-12 act 2.4
O=C(c1ccccc1)n1ccc2ccc(-c3ccc4ccn(Cc5ccccc5)c4c3)cc21	hgDAF12 agonist 11 (no result: DAX1 inh-1)
Cc1cc(C)cc(OCC(=O)OCC(=O)NC2CCCCCCC2)c1	DAX1 inh-2 4.3
CN(C)c1nc(Cl)nc(NCCOc2ccccc2)n1	DAX1 inh-1 4.3
O=C(NC1CCCCN(Cc2ccc(Cl)cc2)C1=O)c1cccc([N+](=O)[O-])c1 (stereo not given)	none (no result: DAX1 inh-1)
CSc1cccc(NC(=O)c2nnn(Cc3ccccc3)c2N)c1	none
Nc1c(Br)cc2c([nH]c(=O)c3ccccc32)c1Br	ssDAF-12 act 2.4, hcDAF12 agonist 6.3
COc1ccc(/C=N/NC(=O)c2ccoc2C)cc1OC	none
O=C(Nc1ccc(Cl)cc1F)C1CC1c1ccccc1 (stereo not given)	none
O=C(C[n+]1cccc2ccccc21)c1ccc([N+](=O)[O-])cc1	ssDAF-12 act 1.3
COc1ccc(NC(=O)Nc2cc(C)ccc2F)cc1	DAX1 inh-2 3.9
COc1cc(C)ccc1OCc1cc(C(=O)N(C)CCCN2CCOCC2)no1	hgDAF12 agonist 10, ssDAF-12 act 1.8
CC(C)[C@@H]1Cc2[nH]n(C)c(=O)c2[C@H](c2ccc(F)cc2)O1	DAX1 inh-2 4.1 (no result: DAX1 inh-1)
O=C(NC(=S)NNS(=O)(=O)c1ccccc1)c1cccnc1	ssDAF-12 act 1.1
